Test results as given in PubChem BioAssay.
The source made the active and inactive calls. Unless noted, the rule behind the calls is not given here.

How the values were obtained:
[1] = tested on: Wnt5a (protein binding on small-molecule microarray); test: small molecules binding Wnt5a protein – biophysical, small-molecule microarray, 635/667 nm fluorescence, primary screen (AID 1142); conditions: 635 nm fluorescence, higher = more signal;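 note: fluorescence read at 667 nm with signal to noise per printed feature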
[2] = ATP-based viability of Huh7 replicon cells – cell-based, CellTiter-Glo luminescence, basal, 48 h, cytotoxicity control for HCV replication inhibitor project, primary screen (AID 1143); conditions: higher = more signal, called active from +8 up or from −8 down;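 note: Huh7 hepatoma cells carrying a hepatitis C replication reporter with no stimulus; test concentration not given here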
[3] = Pseudomonas biofilm growth suppression – PAO1 strain, BacTiter-Glo luminescence, LB-PBS, primary screen (AID 1144); conditions: P. aeruginosa PAO1 biofilm, 12 h, higher = more signal
[4] = basal CRE-LacZ reporter activity in PC12 – cell-based, unstimulated, primary screen (AID 1145); conditions: no forskolin, luminescence, 4.5 h, higher = more signal, called active from +8 up or from −8 down
[5] = forskolin-driven CRE-LacZ activity in PC12 – cell-based, CRE-LacZ reporter, forskolin-stimulated, primary screen (AID 1146); conditions: luminescence, 4.5 h, higher = more signal, called active from +8 up or from −8 down;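 note: PC12 cells with 6xCRE LacZ reporter stimulated by forskolin 10 µM; beta-galactosidase reporter signal reflecting CREB driven transcription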
[6] = target: Streptavidin (Streptomyces avidinii) (UniProt P22629); test: compounds binding control protein streptavidin – biophysical, small-molecule microarray, 635/667 nm fluorescence, artefact control for SMM compound annotation, primary screen (AID 1147); conditions: higher = more signal;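 note: signal reflects streptavidin binding to arrayed compounds as a control protein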
Streptavidin (Streptomyces avidinii), sequence (P22629 whole entry, looked up): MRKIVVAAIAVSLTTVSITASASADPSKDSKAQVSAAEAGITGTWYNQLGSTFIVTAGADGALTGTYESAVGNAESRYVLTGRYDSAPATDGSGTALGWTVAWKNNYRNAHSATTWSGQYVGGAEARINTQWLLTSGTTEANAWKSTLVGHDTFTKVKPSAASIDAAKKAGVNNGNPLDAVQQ

[7] = probe aInhba binding on compound microarray – biochemical, small-molecule microarray, 635/667 nm fluorescence, primary screen (AID 1148); conditions: higher = more signal;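 note: score merges 667nm spot fluorescence with signal-to-noise for antibody binding to printed compounds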
Torsin-1A (Homo sapiens) [8] = target: Torsin-1A (Homo sapiens) (UniProt O14656); test: TOR1A wild-type binding on microarray – cell lysate, small-molecule microarray, lysate, 635/667 nm, primary screen (AID 1149); conditions: COS7 hTOR1A-WT lysate, 635 nm fluorescence, higher = more signal
Torsin-1A (Homo sapiens), sequence (O14656 whole entry, looked up): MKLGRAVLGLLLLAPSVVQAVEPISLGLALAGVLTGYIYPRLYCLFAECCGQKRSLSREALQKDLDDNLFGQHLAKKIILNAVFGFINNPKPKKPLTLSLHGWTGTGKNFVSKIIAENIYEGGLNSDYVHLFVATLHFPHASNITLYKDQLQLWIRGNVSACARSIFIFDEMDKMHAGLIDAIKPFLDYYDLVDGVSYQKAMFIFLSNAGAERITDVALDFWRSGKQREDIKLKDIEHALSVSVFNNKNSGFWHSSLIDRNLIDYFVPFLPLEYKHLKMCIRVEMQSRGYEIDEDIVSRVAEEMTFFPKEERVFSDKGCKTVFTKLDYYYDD

Torsin-1A (Homo sapiens) [9] = target: Torsin-1A (Homo sapiens) (UniProt O14656); test: torsin A mutant lysate binding on microarrays – cell lysate, small-molecule microarray, COS7 lysate, 635/667 nm fluorescence, primary screen (AID 1150); conditions: COS7 hTOR1A mutant lysate, 635 nm fluorescence, higher = more signal;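 note: score pools 667 nm emission and signal to noise measuring lysate protein binding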
[10] = tested on: Sonic hedgehog protein (Shh); test: Sonic hedgehog microarray binding compounds – biochemical, small-molecule microarray, 635/667 nm fluorescence, primary screen (AID 1151); conditions: 635 nm fluorescence, higher = more signal;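 note: Shh protein binding to compounds spotted on small-molecule microarray slides; score combines spot fluorescence intensity with signal-to-noise across triplicate slides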
[11] = optical density shifts of acrAB sulA E. coli – strain DRC41, OD650, 48 h, E. coli filamentation inducer project, primary screen (AID 1152); conditions: higher = more signal, called active from +8 up or from −8 down;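 note: E. coli MC1000 strain DRC41 lacking acrAB efflux pump and sulA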
[12] = probe aLefty1 binding on compound microarray – biochemical, small-molecule microarray, 635/667 nm fluorescence, primary screen (AID 1153); conditions: higher = more signal;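 note: score merges spot fluorescence with signal-to-noise ratio from the scanned slide images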
[13] = plasmodial surface anion channel blockers, osmotic lysis – cell-based, P. falciparum Indochina, OD700, 1 h, primary screen (AID 1154); conditions: P. falciparum Indochina infected RBC osmotic lysis, higher = more signal, called active from +8 up or from −8 down
[14] = plasmodial surface anion channel blockers, osmotic lysis – cell-based, P. falciparum Indochina, OD700, 2 h, primary screen (AID 1155);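 note: lysis reports solute entry through the parasite surface anion channel PSAC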; conditions: P. falciparum Indochina infected erythrocytes, higher = more signal, called active from +8 up or from −8 down
[15] = changes in parasitized red cell lysis, either direction – P. falciparum Indochina, OD700, 3 h, PSAC antagonist project, primary screen (AID 1156); conditions: P. falciparum-infected erythrocytes, osmotic lysis, higher = more signal, called active from +8 up or from −8 down
[16] = plasmodial surface anion channel blockers, osmotic lysis – cell-based, P. falciparum Indochina, OD700, 18 h, primary screen (AID 1157); conditions: P. falciparum Indochina infected erythrocytes, osmotic lysis OD700, 18 h; higher = more signal, called active from +8 up or from −8 down
[17] = S6 kinase pathway phospho-S6 level changes – cell-based, A549, cytoblot, luminescence, serum-stimulated, primary screen (AID 1158); conditions: 5 h, higher = more signal;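 note: serum-stimulated A549 lung adenocarcinoma cells; signal is phosphorylated S6 detected by cytoblot immunostaining with HRP secondary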
[18] = target: NADPH oxidase 2 (Homo sapiens) (UniProt P04839); test: compounds shifting NOX2 Amplex Red fluorescence – cell-based, HEK293-NOX2, PMA-stimulated, NOX inhibitor project, primary screen (AID 1159); conditions: 45 min, higher = more signal, called active from +8 up or from −8 down; note: test concentration not given here
NADPH oxidase 2 (Homo sapiens), sequence (P04839 whole entry, looked up): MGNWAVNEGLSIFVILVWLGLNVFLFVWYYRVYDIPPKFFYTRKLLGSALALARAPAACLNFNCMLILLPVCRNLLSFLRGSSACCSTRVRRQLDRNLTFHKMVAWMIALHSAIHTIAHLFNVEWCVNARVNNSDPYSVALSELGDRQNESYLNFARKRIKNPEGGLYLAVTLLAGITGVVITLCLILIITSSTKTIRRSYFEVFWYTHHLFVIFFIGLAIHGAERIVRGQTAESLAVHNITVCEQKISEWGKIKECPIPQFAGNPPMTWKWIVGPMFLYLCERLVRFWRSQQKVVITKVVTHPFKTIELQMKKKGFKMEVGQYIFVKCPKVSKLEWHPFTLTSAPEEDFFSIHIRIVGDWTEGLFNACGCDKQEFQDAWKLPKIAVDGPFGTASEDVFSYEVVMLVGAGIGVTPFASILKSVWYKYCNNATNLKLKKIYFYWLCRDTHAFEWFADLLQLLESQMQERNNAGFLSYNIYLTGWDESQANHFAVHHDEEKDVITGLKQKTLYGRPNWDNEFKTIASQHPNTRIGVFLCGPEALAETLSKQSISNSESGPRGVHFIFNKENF

[19] = target: NADPH oxidase 4 (Homo sapiens) (UniProt Q9NPH5); test: compounds shifting NOX4 Amplex Red fluorescence – cell-based, HEK293-NOX4, tetracycline-induced, NOX inhibitor project, primary screen (AID 1160); conditions: HEK293-NOX4, Amplex Red H2O2 fluorescence, 45 min; higher = more signal, called active from +8 up or from −8 down
NADPH oxidase 4 (Homo sapiens), sequence (Q9NPH5 whole entry, looked up): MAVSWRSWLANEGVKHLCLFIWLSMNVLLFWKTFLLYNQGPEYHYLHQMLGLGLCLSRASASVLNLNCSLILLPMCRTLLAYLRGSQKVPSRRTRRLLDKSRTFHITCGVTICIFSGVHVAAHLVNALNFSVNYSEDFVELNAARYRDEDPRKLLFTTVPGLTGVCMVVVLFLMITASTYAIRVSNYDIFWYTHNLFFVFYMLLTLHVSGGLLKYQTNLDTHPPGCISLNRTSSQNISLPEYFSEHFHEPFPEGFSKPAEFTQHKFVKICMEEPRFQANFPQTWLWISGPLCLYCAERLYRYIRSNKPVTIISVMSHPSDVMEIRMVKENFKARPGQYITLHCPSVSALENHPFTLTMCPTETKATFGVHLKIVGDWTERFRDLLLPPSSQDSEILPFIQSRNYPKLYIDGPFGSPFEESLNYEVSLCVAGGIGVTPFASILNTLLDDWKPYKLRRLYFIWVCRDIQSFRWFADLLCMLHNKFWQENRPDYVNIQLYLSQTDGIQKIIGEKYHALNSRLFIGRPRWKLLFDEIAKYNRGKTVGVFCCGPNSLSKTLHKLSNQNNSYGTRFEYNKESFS

[20] = target: NADPH oxidase 5 (Homo sapiens) (UniProt Q96PH1); test: compounds shifting NOX5 Amplex Red fluorescence – cell-based, HEK293-NOX5, NOX inhibitor project, primary screen (AID 1161); conditions: HEK293-NOX5, ionomycin, 45 min, higher = more signal
NADPH oxidase 5 (Homo sapiens), sequence (Q96PH1 whole entry, looked up): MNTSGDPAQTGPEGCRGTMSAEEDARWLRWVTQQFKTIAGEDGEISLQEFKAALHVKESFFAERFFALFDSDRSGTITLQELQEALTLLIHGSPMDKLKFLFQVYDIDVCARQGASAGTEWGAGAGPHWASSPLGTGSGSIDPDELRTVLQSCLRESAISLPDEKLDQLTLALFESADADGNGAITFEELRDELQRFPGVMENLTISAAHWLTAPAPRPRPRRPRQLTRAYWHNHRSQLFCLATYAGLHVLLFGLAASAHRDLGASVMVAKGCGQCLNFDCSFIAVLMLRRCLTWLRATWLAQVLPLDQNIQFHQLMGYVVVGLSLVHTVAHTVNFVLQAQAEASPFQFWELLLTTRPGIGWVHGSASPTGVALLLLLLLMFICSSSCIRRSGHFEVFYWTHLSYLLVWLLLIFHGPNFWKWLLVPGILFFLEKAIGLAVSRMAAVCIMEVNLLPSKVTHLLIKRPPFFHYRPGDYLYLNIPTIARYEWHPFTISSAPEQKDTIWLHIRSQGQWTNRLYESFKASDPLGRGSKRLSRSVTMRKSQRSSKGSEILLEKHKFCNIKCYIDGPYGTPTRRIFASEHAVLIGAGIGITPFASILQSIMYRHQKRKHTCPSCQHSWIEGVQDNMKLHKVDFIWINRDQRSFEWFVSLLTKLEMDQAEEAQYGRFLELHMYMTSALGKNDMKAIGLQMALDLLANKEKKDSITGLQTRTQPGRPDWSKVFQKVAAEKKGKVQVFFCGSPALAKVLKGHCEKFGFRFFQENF

In the case of `C=CC[C@H](OC(=O)Nc1ccc(SC)cc1)c1ccc(OCCO)cc1`, the composite z-score [1] was -0.348, the z-score [2] was -2.69 (inactive) and the z-score [3] was -0.982 (inactive). For the same compound, the z-score [4] was 8.61 (active), the z-score [5] was 0.938 (inactive) and the composite z-score [6] was -0.707. For the same compound, the composite z-score [7] was -0.112, the composite z-score (Torsin-1A (Homo sapiens) [8]) was 0.25 and the composite z-score (Torsin-1A (Homo sapiens) [9]) was 0.154. For the same compound, the composite z-score [10] was 1.68, the z-score [11] was -0.393 (inactive) and the composite z-score [12] was -0.0987. For the same compound, the z-score [13] was 31 (active), the z-score [14] was 17.3 (active) and the z-score [15] was 3.54 (inactive). The z-score [16] was 1.58 (inactive), the z-score [17] was -0.161 and the z-score [18] was -1.96 (inactive). The z-score [19] was -0.438 (inactive) and the z-score [20] was -1.34.
For `CCOC(=O)C[C@H]1[C@H](OC(=O)c2ccccc2-c2ccccc2)[C@@H](NC(=O)c2ccc3ccccc3n2)c2cc(OCCCO)ccc2N1C(=O)c1ccccc1`, the composite z-score [1] was 0.233, the z-score [2] was -0.0416 (inactive) and the z-score [3] was 1.12 (inactive). For the same compound, the z-score [4] was 2.57 (inactive), the z-score [5] was 0.655 (inactive) and the composite z-score [6] was -0.197. It also gave a composite z-score [7] of -0.0933, a composite z-score (Torsin-1A (Homo sapiens) [8]) of -0.0653 and a composite z-score (Torsin-1A (Homo sapiens) [9]) of 0.182. For the same compound, the composite z-score [10] was 1.37, the z-score [11] was -1.04 (inactive) and the composite z-score [12] was 0.0355. The z-score [13] was 1.35 (inactive), the z-score [14] was 0.496 (inactive) and the z-score [15] was 0.667 (inactive). The z-score [16] was 0.305 (inactive), the z-score [17] was -0.35 and the z-score [18] was 0.838 (inactive). The z-score [19] was 1.23 (inactive) and the z-score [20] was 2.31.
In the case of `COCCOC(=O)N1C(=O)[C@@]2(c3cc(C#CC4(O)CCCCCC4)ccc31)[C@H](C(=O)N1CCN(c3ncccn3)CC1)[C@H]1C(=O)O[C@H](c3ccccc3)[C@H](c3ccccc3)N1[C@@H]2c1ccccc1OCCO`, the composite z-score [1] was 0.329, the z-score [2] was -2.56 (inactive) and the z-score [3] was 0.884 (inactive). The z-score [4] was 0.204 (inactive), the z-score [5] was 1.22 (inactive) and the composite z-score [6] was 0.0715. It also gave a composite z-score [7] of 0.258, a composite z-score (Torsin-1A (Homo sapiens) [8]) of 0.835 and a composite z-score (Torsin-1A (Homo sapiens) [9]) of 0.577. For the same compound, the composite z-score [10] was 1.52, the z-score [11] was -0.53 (inactive) and the composite z-score [12] was 0.487. The z-score [13] was 1.57 (inactive), the z-score [14] was 0.276 (inactive) and the z-score [15] was 0.547 (inactive). The z-score [16] was 0.384 (inactive), the z-score [17] was -0.21 and the z-score [18] was 1.82 (inactive). The z-score [19] was -0.726 (inactive) and the z-score [20] was 1.31.
With `COC(=O)C(CC#Cc1ccc2c(c1)[C@]1(C(=O)N2)[C@H](C(=O)Nc2nc3ccccc3s2)[C@H]2C(=O)O[C@H](c3ccccc3)[C@H](c3ccccc3)N2[C@@H]1c1ccc(OCCO)cc1)C(=O)OC` the composite z-score [1] was 1.07, the z-score [2] was -2.48 (inactive) and the z-score [3] was -1.7 (inactive). For the same compound, the z-score [4] was 0.415 (inactive), the z-score [5] was -0.856 (inactive) and the composite z-score [6] was 1.25. It also gave a composite z-score [7] of 0.146, a composite z-score (Torsin-1A (Homo sapiens) [8]) of 1.65 and a composite z-score (Torsin-1A (Homo sapiens) [9]) of 0.541. The composite z-score [10] was 1.53, the z-score [11] was 2.65 (inactive) and the composite z-score [12] was 0.5. For the same compound, the z-score [13] was 5.91 (inactive), the z-score [14] was 0.782 (inactive) and the z-score [15] was 0.299 (inactive). The z-score [16] was -1.27 (inactive), the z-score [17] was 1.76 and the z-score [18] was 1.1 (inactive). The z-score [19] was 0.326 (inactive) and the z-score [20] was 0.613.
In the case of `COc1cccc(/C=C(\C#N)C(=O)Nc2c(C)n(C)n(-c3ccccc3)c2=O)c1`, the composite z-score [1] was 0.152, the z-score [2] was -2.45 (inactive) and the z-score [3] was -1.47 (inactive). For the same compound, the z-score [4] was -0.788 (inactive), the z-score [5] was -0.821 (inactive) and the composite z-score [6] was 0.841. It also gave a composite z-score [7] of -0.206, a composite z-score (Torsin-1A (Homo sapiens) [8]) of 0.217 and a composite z-score (Torsin-1A (Homo sapiens) [9]) of 0.285. The composite z-score [10] was 0.241, the z-score [11] was 1.42 (inactive) and the composite z-score [12] was -0.168. For the same compound, the z-score [13] was 2.13 (inactive), the z-score [14] was -0.901 (inactive) and the z-score [15] was 0.381 (inactive). For the same compound, the z-score [16] was -0.924 (inactive), the z-score [17] was 1.06 and the z-score [18] was -0.355 (inactive). The z-score [19] was 0.139 (inactive) and the z-score [20] was 0.595.
With `COC(=O)[C@@]1(Cc2ccc(F)cc2)[C@H]2c3cc(C(=O)N(C)C)n(Cc4ccc(O)c(OC)c4)c3C[C@H]2CN1C(=O)c1ccccc1` the composite z-score [1] was 0.128, the z-score [2] was -2.65 (inactive) and the z-score [3] was -1.24 (inactive). For the same compound, the z-score [4] was 0.387 (inactive), the z-score [5] was 0.0711 (inactive) and the composite z-score [6] was 0.575. It also gave a composite z-score [7] of -0.108, a composite z-score (Torsin-1A (Homo sapiens) [8]) of 0.198 and a composite z-score (Torsin-1A (Homo sapiens) [9]) of 0.484. The composite z-score [10] was -0.556, the z-score [11] was -1.45 (inactive) and the composite z-score [12] was 0.681. The z-score [13] was 3.77 (inactive), the z-score [14] was -0.164 (inactive) and the z-score [15] was 1.74 (inactive). The z-score [16] was -1.74 (inactive), the z-score [17] was 2 and the z-score [18] was -2.68 (inactive). The z-score [19] was -5.32 (inactive) and the z-score [20] was -1.16.
In the case of `COC(=O)C1=CC(CCCO)=CC(c2ccc(CN3CCCC3)cc2)N(Cc2cc3c(cc2Br)OCO3)C=C1C(=O)OC` (stereo not given), the composite z-score [1] was 0.804, the z-score [2] was -0.0928 (inactive) and the z-score [3] was -0.44 (inactive). For the same compound, the z-score [4] was 0.0118 (inactive), the z-score [5] was -0.602 (inactive) and the composite z-score [6] was 1.98. It also gave a composite z-score [7] of 0.36, a composite z-score (Torsin-1A (Homo sapiens) [8]) of 0.0851 and a composite z-score (Torsin-1A (Homo sapiens) [9]) of 2.59. The composite z-score [10] was -0.249, the z-score [11] was 0.235 (inactive) and the composite z-score [12] was 0.744. For the same compound, the z-score [13] was 0.903 (inactive), the z-score [14] was 0.408 (inactive) and the z-score [15] was 1.23 (inactive). The z-score [16] was 0.082 (inactive), the z-score [17] was 0.158 and the z-score [18] was 1.64 (inactive). The z-score [19] was -0.638 (inactive) and the z-score [20] was 0.399.
In the case of `CN(C)CCCCCCNC(=O)[C@@H]1C[C@@H]2C(=O)N[C@@H](CCCCN)C(=O)N2[C@@H]1c1ccc(O)cc1`, the composite z-score [1] was 1.95, the z-score [2] was -1.9 (inactive) and the z-score [3] was -1.3 (inactive). For the same compound, the z-score [4] was -1.08 (inactive), the z-score [5] was -0.643 (inactive) and the composite z-score [6] was 2.97. It also gave a composite z-score [7] of 1.93, a composite z-score (Torsin-1A (Homo sapiens) [8]) of 3.46 and a composite z-score (Torsin-1A (Homo sapiens) [9]) of 3.21. For the same compound, the composite z-score [10] was 1.88, the z-score [11] was 0.724 (inactive) and the composite z-score [12] was 3.1. For the same compound, the z-score [13] was 0.983 (inactive), the z-score [14] was -0.111 (inactive) and the z-score [15] was 2.87 (inactive). The z-score [16] was -1.88 (inactive), the z-score [17] was 1.32 and the z-score [18] was -0.0284 (inactive). The z-score [19] was 0.901 (inactive) and the z-score [20] was 1.13.
